Among the data in ChEMBL document CHEMBL4513216, “Probing the Open Global Health Chemical Diversity Library for Multistage-Active Starting Points for Next-Generation Antimalarials” (ACS Infect Dis, 2020) are INHIBITION values, retold here.

In all, about 68,000 compounds went through this assay and about 2,700 (4%) showed an effect of 50% or more. The sample as a whole holds a higher share of strong results than the screen did.

For this experiment, the system named is Plasmodium berghei. The experiment in a line: Screen against P. berghei liver stage (PbLuc), transformed with Luciferase, at 2uM. The format is functional, HepG2. The note with it: tested at 2 uM.
As to `Cc1n[nH]c(C2CN(Cc3nnc(C4CC4)n3C)CCO2)n1` (stereo not drawn), the INHIBITION is listed as -82.49%.

As for `CN(Cc1ccc([S+](C)[O-])cc1)c1ccc(Cl)cn1` (stereo not drawn), the INHIBITION is recorded as 45.82%.

`COCC1Cn2nnc(-c3cnn(C)c3)c2CN1Cc1ccoc1` (stereo not drawn): the INHIBITION is on record as 19.42%.

Take `COc1ccc(COCC(O)CNC(=O)c2ccc(C)c(F)c2)cc1` (stereo not drawn): the INHIBITION was found to be -7.11%.

In the case of `C[C@@H]1CN(C(=O)c2ccsc2)C[C@]12CCN(c1ccsc1)C2=O`, the INHIBITION is listed as -1.79%.

In the case of `CCOC(=O)CCCNC(=O)CN1CCN(c2ncccn2)CC1`, the INHIBITION is listed as 6.56%.

Take `CCS(=O)(=O)c1ccc2oc([C@H]3CCN(Cc4ccncc4)C3)nc2c1`: the INHIBITION is given as 61.7%.

`Cc1ccc(CN(C)C(=O)CN2CC(n3cccn3)C2)o1`: the INHIBITION was determined as 3%.

Take `CCOc1ccccc1OC1CCN(C(=O)c2csnn2)CC1`: the INHIBITION was 19.71%.

As to `COc1ccc2cc(CN(C)CCN3CCCCC3=O)c(=O)[nH]c2c1`, the INHIBITION worked out at 38.12%.

`Cc1ccc2c(ccn2CCC(=O)O)c1`: the INHIBITION was -7.01%.

In the case of `CC(CNC(=O)c1cnccn1)Oc1ccc(F)cc1` (stereo not drawn), the INHIBITION is listed as 52.84%.

Regarding `CO[C@H]1CCN(Cc2cccs2)[C@@H]2CN(Cc3ccncc3)C[C@H]12`, the INHIBITION was -4.92%.

Turning to `Cc1cccc(C(=O)N2CCCC[C@]3(C)NC(=O)CCC[C@H]23)n1`, the INHIBITION was 49.48%.

In the case of `Cc1cccc(CN2CCC3(CCCN(C(=O)CN(C)C)C3)C2=O)n1` (stereo not drawn), the INHIBITION turned out to be 28.95%.

On to `CC(C)(C)c1cnc(CN2C(=O)CC3(CCSC3)C2=O)o1` (stereo not drawn), for which the INHIBITION was found to be 53.99%.

On to `O=C(Nc1ccc2c(ccn2CCN2CCOCC2)c1)c1ccccn1`, for which the INHIBITION turned out to be 13.72%.

Regarding `CS(=O)(=O)NCCCNC(=O)c1cccnc1O`, the INHIBITION is given as -55.03%.

Consider `CCn1cnnc1CNC(=O)N1CCN(c2nccs2)CC1`, for which the INHIBITION turned out to be 17.31%.

For `CN(CCC#N)C(=O)CSc1cc(F)ccc1F`, the INHIBITION is reported as 6.82%.

Consider `CCc1ccc(C(=O)O)cc1S(=O)(=O)N(C)c1cccc(C)c1`, for which the INHIBITION is on record as -2.2%.

In the case of `CC(C)Nc1ncnc2c1CCN(C(=O)Cc1ccccn1)CC2`, the INHIBITION is given as 14.23%.

With `CN(C)C(=O)CO[C@H]1CO[C@@]2(CCN(Cc3ccsc3)C2)C1`, the INHIBITION was -9.99%.

As to `NCC1CCC2(CCN(C(=O)c3ccccn3)CC2)CO1` (stereo not drawn), the INHIBITION is -5.44%.

As for `COCCC1CN(Cc2cn(CCC(N)=O)c3ccccc23)CCO1` (stereo not drawn), the INHIBITION amounted to 26.22%.

For the compound `CCN(CCSc1ccccc1)C(=O)c1cn(C2CCC(N)CC2)nn1` (stereo not drawn), the INHIBITION is reported as 50.61%.

On to `Cc1ccn(CC(=O)NCCCOc2ccccc2F)c(=O)c1`, for which the INHIBITION is on record as 15.2%.

Regarding `NC(=O)C1(Cc2ccc(-c3ccccc3)cc2)CCNC1` (stereo not drawn), the INHIBITION was 9.18%.

As for `CN1C[C@@H](F)[C@@H](OCc2nc3ccccc3[nH]2)C1`, the INHIBITION is given as 40.83%.

Turning to `Cc1ccc(N(CC(=O)c2ccc(Br)cc2)C2=NCCCCC2)cc1`, the INHIBITION was -13.56%.

With `CN(Cc1ccco1)Cc1cnc2n1CCN(c1ccccn1)CC2`, the INHIBITION is listed as -18.6%.

For `CN(Cc1cccc(Cl)c1)S(=O)(=O)N1CCOCC1`, the INHIBITION stood at 50.74%.

Consider `O=C([C@@H]1CCO[C@@H]2CCN(CC3CC3)C[C@H]21)N1CCCC1`, for which the INHIBITION was -16.33%.

`CN1CCCC(c2nc3c([nH]2)CC(C)(C)CNC3=O)C1` (stereo not drawn): the INHIBITION is given as -3.25%.

With `Cc1ccc(F)c(C(=O)N2C[C@@H](C(=O)O)[C@H](c3ccccc3)C2)c1Cl`, the INHIBITION was found to be 16.49%.

In the case of `CC(C)c1noc(CCC(=O)NC2CCS(=O)(=O)C2)n1` (stereo not drawn), the INHIBITION was 17.19%.

Take `O=C(CN1CCCCCC1=O)NCC1CCN(c2ccccc2)C1` (stereo not drawn): the INHIBITION is -17.17%.

In the case of `Cc1nn(C)c(C)c1C1CCCN1c1ncnc2[nH]ccc12` (stereo not drawn), the INHIBITION is reported as -41.8%.

With `COCc1cc(CC2(NC3CCCCC3)COC2)no1`, the INHIBITION was found to be -9.98%.

For `Cc1nc(N2C[C@@H](CN3CCCCC3)[C@@H](CO)C2)c2sccc2n1`, the INHIBITION was found to be -38.35%.

As to `CN1CCC(c2nc3ccc(-c4cccc(F)c4)cn3n2)CC1`, the INHIBITION was 20.41%.

For the compound `CC/C=C(/C)C(=O)NS(=O)(=O)c1ccc(C#N)cc1C(F)(F)F`, the INHIBITION is 6.08%.

For the compound `Cc1noc(C(C)C)c1C(=O)NCC(c1ccsc1)N(C)C` (stereo not drawn), the INHIBITION was 63.95%.

As to `O=C(c1cnc(-c2ccccn2)s1)N1CCCC(n2cccn2)C1` (stereo not drawn), the INHIBITION came to 51.94%.

On to `CN(Cc1ccccc1)C(=O)CN1CCCC(Cn2cncn2)C1` (stereo not drawn), for which the INHIBITION turned out to be 45.5%.

Regarding `Nc1ncc(CN2C[C@H](C3CC3)[C@@H](N)C2)cn1`, the INHIBITION was determined as 64.38%.

`CCCc1cc(=O)[nH]c(-n2nc(C3CC3)cc2N)n1`: the INHIBITION is reported as -67.99%.

On to `Cn1cc(C(O)CNC(=O)c2cc(Br)ccc2Cl)cn1` (stereo not drawn), for which the INHIBITION is on record as 20.29%.

Regarding `CS(=O)(=O)N1CCCC1c1ccnc2nccn12` (stereo not drawn), the INHIBITION came out at 12.35%.

As to `Cc1nc2cc(O)nn2c(C)c1CCC(=O)N(C)CCC(C)C`, the INHIBITION was 65.38%.

Take `CC(=O)N(C)C1CCN(C(=O)NCC(C)Cc2cccs2)CC1` (stereo not drawn): the INHIBITION stood at 60.9%.

For the compound `Cc1ncc(CNC(C)(C)CO)c2cc(C(=O)c3ccc(Br)cc3)oc12`, the INHIBITION is 61.06%.

Consider `CC(C)N1CCCn2c(nc(CNC(=O)c3nccn3C)cc2=O)C1`, for which the INHIBITION was -25.29%.

For `O=S(=O)(Cc1ccc(F)c(Cl)c1)NC(CO)c1ccco1` (stereo not drawn), the INHIBITION amounted to 26.62%.

In the case of `NC(=O)CCOc1ccc(NC(=O)c2ccccc2OC(F)F)cc1`, the INHIBITION is on record as 58.14%.

`CCC(CC)(CCO)CNC(=O)c1ccon1`: the INHIBITION was found to be 34.69%.

Regarding `CNC(=O)COC(=O)c1cccc(-n2ccc(C(F)(F)F)n2)c1`, the INHIBITION was 10.31%.

As for `O=C(c1cccc(S(=O)(=O)NCCc2ccccn2)c1)N1CCOCC1`, the INHIBITION was 6.84%.

As for `CNC(=O)C1CCCN(c2nc(-c3ccco3)nc3c2CCNCC3)C1` (stereo not drawn), the INHIBITION came to -44.93%.

In the case of `N#Cc1cccc(N2CCCC3(CCC(=O)N(C4CCCC4)C3)C2)n1` (stereo not drawn), the INHIBITION was -11.07%.

With `Cc1nc2ccccn2c1CN(Cc1cccnc1)CC1CCCO1` (stereo not drawn), the INHIBITION is given as 41.76%.

`CCN1CC(COC(=O)c2cc(C)nn2CC)CC1=O` (stereo not drawn): the INHIBITION was 3.46%.

As for `Cc1nc(CN2CCN(S(=O)(=O)N3CCOCC3)CC2)oc1C`, the INHIBITION is -9.04%.

As to `CN1CCN(C(=O)C2(NC(N)=O)CCCCC2)Cc2ccccc21`, the INHIBITION was found to be 50.61%.

As to `COc1ccccc1N1CCN(C(=O)c2ccoc2)CC1`, the INHIBITION is -2.44%.

Consider `O=C(NCC(F)(F)F)c1ccc(-c2ccco2)[nH]c1=O`, for which the INHIBITION is given as -5.09%.

In the case of `CSCC(=O)N[C@H]1CN(CC2CCOCC2)C[C@@H]1c1ccccc1`, the INHIBITION is 37.15%.

Regarding `Cc1nc(C2CCCN2Cc2ccon2)no1` (stereo not drawn), the INHIBITION came to 1.63%.
